From PubChem BioAssay (NCATS)
Where “and” joins values, the source holds several entries; their conditions need not be identical. Equal entries are not always repeated. A number with no mark means an inactive call. Records with an inconclusive call do not appear. Entries that show only a call come without a potency. Calls of active or inactive are those of the source. The call rests on the fitted dose curve; in most records, active means well fitted curve in the direction sought with a large enough effect; inconclusive means small, poorly fitted or top-dose-only effect, or another doubt; inactive means no such curve, though single readings can be large; an effect the other way counts as inactive or inconclusive.

What was measured:
[1] = Primary qHTS for inhibitors of nuclear receptor binding SET domain protein 2 (NSD2) in an RCH-ACV wild type WT cells (2C) (AID 1645877); further: nearly all actives have a fitted effect of over 70% in size; further: potency means the concentration at half of the fitted maximal effect
[2] = biological target: Glutathione peroxidase 1 (Homo sapiens) (UniProt P07203); assay: Primary qHTS Assay for Inhibitors of Recombinant Selenoprotein Glutathione Peroxidase 1 (GPX1) (AID 1845191); further: nearly all actives have a fitted effect of over 65% in size; further: potency means the concentration at half of the fitted maximal effect
Summary of the method: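 10 nM GPX1 + cpd, 30 min RT; start w/ 1 mM GSH, 0.5 mM cumene hydroperoxide, 0.5 mM NADPH, 100 nM GR, 0.01% BSA; buffer 50 mM Tris-HCl pH 7.5, 2 mM EDTA, 150 mM NaCl; Fl 340/450, 0 & 15 min.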

[3] = biological target: Phospholipid hydroperoxide glutathione peroxidase GPX4 (Homo sapiens) (UniProt P36969); assay: Primary qHTS Assay for Inhibitors of Recombinant Selenoprotein Glutathione Peroxidase 4 (GPX4) (AID 1845192); further: nearly all actives have a fitted effect of over 65% in size; further: potency means the concentration at half of the fitted maximal effect
Summary of the method: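 NADPH consumption, followed by fluorescence at 340/450 nm between 0 and 15 min, reports GPX4 activity via coupled glutathione reductase (100 nM). Enzyme 200 nM was pre-exposed to compound 30 min; 0.5 mM cumene hydroperoxide and 1 mM GSH served as substrates.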

[4] = biological target: Luciferin 4-monooxygenase (Photinus pyralis) (UniProt P08659); assay: Primary firefly luciferase (FLuc) qHTS assay for identification of artifact compounds. (AID 1845220); further: nearly all actives have a fitted effect of over 60% in size
Summary of the method: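 FLuc 10 nM; luciferin 10 uM; ATP 10 uM; Tris-acetate pH 7.6, Mg-acetate 10 mM; 15 min RT preincubation; 5 min reaction; luminescence.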

[5] = Primary fluorescence-based thiol-reactive (MSTI) qHTS assay for identification of artifact compounds. (AID 1845221); further: nearly all actives have a fitted effect of over 65% in size; further: potency means the concentration at half of the fitted maximal effect;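 on activity change, negative = thiol reactive: series mostly up to about 54 µM; thiol-reactive compounds lower the probe fluorescence signal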
Summary of the method: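 One-hour, room-temperature, dark incubation of compound with 4 uM MSTI in PBS (pH 7.4, 2% DMSO) precedes a fluorescence read at 525 nm excitation, 598 nm emission; Hill-equation fitting yields concentration-response values.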

[6] = system: Nanoluciferase (engineered Oplophorus gracilirostris luciferase); assay: Primary Nanoluciferase (NLuc) qHTS assay for identification of artifact compounds. (AID 1845222);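 further: NLuc secreted into diluted conditioned medium of S16 cells; series mostly up to about 54 µM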
Summary of the method: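 NLuc from S16 cell medium (1:55) plus test compounds, 15 min, room temperature. Luminescence after Nano-Glo (1:100) addition, 5 min.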

[7] = Primary redox qHTS assay for identification of artifact compounds. (AID 1845223)
Summary of the method: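 Amplex Red (25 uM) and HRP (250 mU/mL) in HBSS, with compounds for 15 min, then 250 uM DTT for 30 min, room temperature, dark. Fluorescence 525/598 nm read; normalized to DMSO and 10 uM DA3003; Hill fit.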

Glutathione peroxidase 1 (Homo sapiens), sequence (P07203 whole entry, looked up): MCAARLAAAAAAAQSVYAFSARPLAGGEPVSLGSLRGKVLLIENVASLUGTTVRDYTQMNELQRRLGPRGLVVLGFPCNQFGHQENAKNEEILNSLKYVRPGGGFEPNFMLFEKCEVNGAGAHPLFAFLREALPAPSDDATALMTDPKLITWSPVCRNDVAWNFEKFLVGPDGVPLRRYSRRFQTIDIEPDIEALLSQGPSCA
Phospholipid hydroperoxide glutathione peroxidase GPX4 (Homo sapiens), sequence (P36969 whole entry, looked up): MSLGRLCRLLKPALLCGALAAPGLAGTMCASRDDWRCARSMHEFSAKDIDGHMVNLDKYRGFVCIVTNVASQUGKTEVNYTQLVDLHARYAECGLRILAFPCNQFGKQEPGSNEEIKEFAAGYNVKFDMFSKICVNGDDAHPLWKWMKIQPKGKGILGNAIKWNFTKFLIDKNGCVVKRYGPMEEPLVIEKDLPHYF

Compound	Potency [1]	Potency [2]	Potency [3]	Potency [4]	Potency [5]	Potency [6]	Potency [7]	outcome [1]	outcome [4]	activity change, negative = thiol reactive [5]	activity, negative = inhibition [6]	redox activity (% of DA3003) [7]
C/C=C(\C)C(=O)O[C@H]1[C@@H](O[C@]2(COC(=O)CC(C)C)O[C@H](COC(=O)C(C)CC)[C@@H](OC(C)=O)[C@@H]2O)O[C@H](COC(C)=O)[C@@H](O)[C@@H]1O (some centres undefined)	inactive	inactive	inactive	inactive	inactive	inactive	inactive					
O=C(CC(c1ccccc1)c1ccccc1)N1CCN(C(c2ccccc2)c2ccccc2)CC1	8170 nM (active)	inactive	inactive	inactive	inactive	inactive	inactive					
O=C(O)CC1CCC(c2ccc(-c3ccc4nc(C(=O)NCc5ccc(OC(F)(F)F)cc5)cn4c3)cc2)CC1 (centres undefined)	inactive	inactive	inactive	inactive	inactive	inactive	inactive					
COc1ccc(-c2ccc3c(N4CCOCC4)nc(N4CC(C)OC(C)C4)nc3n2)cc1CO (centres undefined)	291 nM (active)	18000 nM (active)	22700 nM (active)	inactive	inactive	inactive	inactive					
Cc1cc(Nc2cc(N3CCN(C)CC3)nc(/C=C/c3ccccc3)n2)n[nH]1	649 nM (active) and 742 nM (active)	inactive	inactive	inactive	inactive	inactive	inactive					
CCCOc1ccc(-c2nc(OC)c3ccccc3n2)cc1	inactive	inactive	inactive	inactive	inactive	inactive	inactive					
O=C(Nc1ccc(S(=O)(=O)Nc2ccccc2Cl)c(Cl)c1)c1ccccn1	inactive	inactive	inactive	inactive	inactive	inactive	inactive					
C=C1CCC2C(C)(C(=O)OC)CCCC2(C)C1CCC(C)CC(=O)O (centres undefined)	inactive	inactive	inactive	inactive	inactive	inactive	inactive					
C=C(C)C1CCC2(C(=O)O[C@@H]3O[C@H](CO[C@@H]4O[C@H](CO)[C@@H](O)[C@H](O)[C@H]4O)[C@@H](O)[C@H](O[C@@H]4O[C@@H](C)[C@H](O)[C@@H](O)[C@H]4O)[C@H]3O)CCC3(C(=O)O)C(CCC4C5(C)CCC(O)C(C)(C)C5CCC43C)C12 (some centres undefined)		inactive	inactive					inactive [at 9.23 µM]	inactive [at 11.6 µM]	301% [at 11.5 µM]	0% [at 11.6 µM]	10.3% [at 11.5 µM]
COc1c2ccoc2cc2oc(CO[C@@H]3O[C@H](CO)[C@@H](O)[C@H](O)[C@H]3O)cc(=O)c12	inactive	inactive	inactive	inactive	inactive	inactive	inactive					
CC1(C)CC[C@]2(C(=O)O[C@@H]3O[C@H](CO)[C@@H](O)[C@H](O)[C@H]3O)CC[C@]3(C)C(=CCC4[C@@]5(C)C[C@@H](O)[C@H](O)[C@](C)(C(=O)O)C5CC[C@]43C)C2C1O (some centres undefined)	inactive	inactive	inactive	inactive	inactive	inactive	inactive					
NC1CCC(Nc2cc(-c3cccc(NCc4cccc(F)c4)n3)c(Cl)cn2)CC1 (centres undefined)	72.8 nM (active)	inactive	inactive	inactive	inactive	inactive	inactive					
C=CC1(C)CC(OC(=O)/C(C)=C\COC(C)=O)C(C(=C)C(=O)O)C(O)C1C(=C)CO (centres undefined)	inactive	inactive	inactive	inactive	inactive	inactive	inactive					
Nc1ncnc2c1nc(N)n2[C@@H]1O[C@H](CO)[C@@H](O)[C@H]1O	649 nM (active)	inactive	inactive	inactive	inactive	inactive	inactive					
O=C(O[C@H]1[C@@H]2C[C@@H]3OC[C@](O)([C@@H]1Cl)[C@H]2C(O[C@@H]1O[C@H](CO)[C@@H](O)[C@H](O)[C@H]1O)O3)c1ccc(O)c(O)c1 (some centres undefined)	inactive	inactive	inactive	inactive	1460 nM (active)	inactive	inactive					
CC(C)S(=O)(=O)NC[C@H](C)c1ccc(NC(=O)c2cc(F)cc(F)c2)cc1	inactive	inactive	inactive	inactive	inactive	inactive	inactive					
CC(C)(C)c1cc(Br)cc([C@H](CC(=O)O)NC(=O)CNC(=O)c2cc(O)cc(NC3=NCC(O)CN3)c2)c1 (some centres undefined)	inactive	inactive	inactive	inactive	inactive	inactive	inactive					
